Hits are enriched below; roughly 3.4% of the tested compounds scored in any of these assays.
NTR1 agonist: agonists of human neurotensin receptor NTR1. activation, % at 20 µM. NTR1-U2OS beta-arrestin-GFP spot imaging, agonist mode. hit rate 0.17% among 330,000. P30989;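 active = activation at or above 40% of the spot to cytoplasm intensity ratio, with at least 20 cells analyzed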;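 also: 0% = DMSO without peptide and 100% = 100 nM NTR1 peptide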
Target sequence (P30989 whole entry, looked up): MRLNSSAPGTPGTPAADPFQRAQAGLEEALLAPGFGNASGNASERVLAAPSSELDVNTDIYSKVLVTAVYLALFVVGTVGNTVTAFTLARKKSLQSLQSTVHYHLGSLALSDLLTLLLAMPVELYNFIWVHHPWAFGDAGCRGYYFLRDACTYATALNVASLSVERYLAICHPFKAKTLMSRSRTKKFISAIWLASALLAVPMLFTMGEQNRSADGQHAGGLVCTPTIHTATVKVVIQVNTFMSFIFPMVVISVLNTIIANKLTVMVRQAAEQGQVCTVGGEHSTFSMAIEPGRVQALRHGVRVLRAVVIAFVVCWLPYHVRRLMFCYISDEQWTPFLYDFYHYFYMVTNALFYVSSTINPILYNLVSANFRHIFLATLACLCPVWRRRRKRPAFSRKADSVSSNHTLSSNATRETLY
TMEM16A act: activators or potentiators of mouse TMEM16A chloride channel; HEK293 TMEM16A/YFP-H148Q/I152L, iodide quench fluorescence; stronger effect = lower value; Q8BHY3; B-score at 10 µM; hit rate 0.3% among 340,000;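 active = fluorescence-ratio B-score plate-corrected deviation score at least 3 library SD below zero, with starting fluorescence score within 5 deviations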;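 also: channel opened by trigger with iodide after compound preincubation; score built on the fluorescence ratio of max minus min over baseline; more negative score means more quench and so TMEM16A activation or potentiation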
ANO1 block: blocks the mouse calcium-activated chloride channel TMEM16A | Q8BHY3 | HEK293 TMEM16A/YFP iodide influx fluorescence, ionomycin | normalized B-score (activity score, 25-100; higher = stronger inhibition) at 10 µM | hit rate 1.2% among 310,000 | AID 588511;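 active = ratio plate-corrected score three or more library SD toward inhibition, starting fluorescence score within five deviations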;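 also: score derived from kinetic fluorescence span divided by baseline fluorescence per well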
MEKK3 PB1 HTS: raises or lowers MEK5 binding to the human MEKK3 PB1 domain; bead-based flow cytometry, Alexa488-MEK5 binding to MEKK3; actives lie on both sides; 0 = blocked by unlabeled MEK5, 100 = vehicle; binding response (% of control), % at 10 µM; hit rate 1.4% among 290,000; AID 1529;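 active = binding response more than 3 SD above or below the average of its plate-row segment, actives on both sides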;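 also: Alexa488 bead fluorescence after subtracting the streptavidin-only scavenger bead signal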
MEKK2 mut-MEK5: signal of MEK5 binding to mutant human MEKK2 PB1 domain; bead flow cytometry, Alexa488-MEK5 binding to MEKK2 mutant; percent response, % at 10 µM; hit rate 0.35% among 290,000; in the data active = percent response above about 24%, passing the limit was not always enough
MEKK2wt PB1 HTS: raises or lowers MEK5 binding to wildtype human MEKK2 PB1 domain; Q9Y2U5; bead flow cytometry, Alexa488-MEK5 binding to MEKK2 WT; actives lie on both sides; binding response (% of control), % at 10 µM; hit rate 1.1% among 290,000; AID 1531; in the data active = binding response below about 67% or above about 130%
TMEM16A reconf: TMEM16A (mouse) chloride channel inhibition, re-confirmation. shares compounds with ANO1 block. HEK293 TMEM16A/YFP-H148Q, iodide quench fluorescence; ionomycin added to raise cell calcium. inhibition, % at 10 µM. hit rate 39% among 2,300. AID 652189;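 active = mean duplicate percent inhibition, scaled so buffer wells are 0 and the reference blocker 100, over three buffer SD above buffer mean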
HEK293 Ca mobil: alters calcium mobilization in TMEM16A HEK293 cells, counter-screen. calcium response (% of ionomycin), % at 10 µM. AID 652231. hit rate 2% among 2,300. TMEM16A/YFP HEK293, Fluo4 calcium mobilization. shares compounds with ANO1 block;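 active = duplicate-averaged calcium signal over 20% of the ionomycin maximum, relative to buffer baseline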;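 also: each well's signal is peak minus trough fluorescence divided by its pre-addition baseline; 0% = buffer wells and 100% = ionomycin wells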
Parental YFP cnt: parental YFP-HEK293 iodide quench counter-screen activity; shares compounds with ANO1 block; ionomycin; YFP ratio F(max-min)/F0 at 10 µM; 2,300 tested, under 10 active; AID 652233;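 active = yellow fluorescent protein signal ratio exceeding the buffer control mean by over 5 SD of those controls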;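 also: ratio is mean of duplicate wells from kinetic YFP trace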
ClC-1 inh: selectivity of TMEM16A inhibitors: inhibition of rat ClC-1 chloride channel. shares compounds with ANO1 block. CHO ClC-1-YFP, iodide influx fluorescence quench; iodide control reads 0, buffer control 100. ratio percent, % at 10 µM. 2,300 tested, under 10 active. AID 652236;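 active = duplicate-mean ratio percent above the mean of iodide-only control wells, which defines zero, plus 5 of their SD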;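 also: higher percent means stronger block of ClC-1 iodide influx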
* marks the source's active call; other numbers are inactive results; i = inactive; / = no result shown.

SMILES	NTR1 agonist	TMEM16A act	ANO1 block	MEKK3 PB1 HTS	MEKK2 mut-MEK5	MEKK2wt PB1 HTS	TMEM16A reconf	HEK293 Ca mobil	Parental YFP cnt	ClC-1 inh
Cc1ccc(C(=O)c2cnc3ccccc3c2-c2ccccc2)cc1	7	i	100*	102	0	101	i	i	-1.2	-8
CC(C)(C)[C@H](N)C(=O)N[C@H]1CCC2C3CC=C4C[C@@H](O)CC[C@]4(C)C3CC[C@@]21C (stereo partly specified)	36	i	/	/	/	/	/	/	/	/
Cc1oc2cc3oc(=O)c(CCC(=O)NC4CC4)c(C)c3cc2c1C	1	i	25*	102	2	99	i	i	-0.78	-15
O=C(O)CN1C(=O)/C(=C\c2cccc(OC(=O)c3ccco3)c2)SC1=S	0	i	i	104	-3	101	/	/	/	/
CCCCC(=O)Nc1ccc(C(=O)NCCN2CCOCC2)cc1	1	i	i	106	6	102	/	/	/	/
COC(=O)c1sc(NC(=O)c2cc(-c3ccccc3)nc3ccccc23)c(C#N)c1C	2	i	100*	100	-2	102	42%*	i	-1	-22
O=C(Nc1ccc(Cl)c(S(=O)(=O)N2CCCCC2)c1)c1ccncc1	2	i	/	/	/	/	/	/	/	/
CCOc1ccc(N(C)S(=O)(=O)c2cc(-c3cc(C)no3)ccc2C)cc1	8	i	100*	99	0	99	31%*	i	-0.92	-16
CC(C)(C)c1ccc(C(=O)Nc2ccc(Cl)cc2)cc1	3	i	i	97	1	95	/	/	/	/
Cc1ccc(NC2=NCCCCC2)cc1C	-3	i	i	104	1	100	/	/	/	/
CCN1CCN(CC(O)COC(C)C)CC1 (stereo unspecified)	1	i	25*	96	1	99	i	i	-1.2	-14
CCOC(=O)c1cccc(NC(=O)c2ccc3c(c2)C(=O)N(CC2CCCO2)C3=O)c1 (stereo unspecified)	3	i	i	105	7	108	/	/	/	/
CCN(C(=O)COC(=O)c1ccccc1Nc1cccc(C)c1C)C1CCS(=O)(=O)C1 (stereo unspecified)	3	i	100*	101	2	101	i	i	-0.92	-8
CCOc1ccc(C(=O)C(CCC(CN(C)C)C(=O)c2ccc(OCC)cc2)CN(C)C)cc1 (stereo unspecified)	/	i	/	101	23	115	/	/	/	/
Cc1ccccc1OCc1nc(-c2ccc(NC(=O)c3ccco3)cc2)no1	6	i	25*	105	2	106	i	i	-1	-10
CN1c2ccsc2C(O)=C(C(=S)Nc2ccc(F)c(Cl)c2)S1(=O)=O	5	i	25*	108	8	104	21%*	i	-1.1	-10
CCOC(=O)c1c(N)sc2c1CCC(C)C2 (stereo unspecified)	-1	i	i	103	4	103	/	/	/	/
O=S(=O)(c1ccccc1)C1Cc2ccccc2C1Cl (stereo unspecified)	1	i	i	/	/	/	/	/	/	/
CN(C)S(=O)(=O)c1cccc(NC(=O)CSc2nc3ccccc3[nH]2)c1	1	i	i	101	1	98	/	/	/	/
COC(=O)CN1C(=O)[C@@H]2[C@H](C1=O)[C@@H]1CC(C(=O)OC)=C[C@@H](C(=O)OC)[C@@H]3C1=C(C(=O)[C@]3(C)NC(=O)c1ccccc1)[C@@H]2C	4	i	i	113	4	108	/	/	/	/
Cc1ccc(NC(=O)c2ccc3c(c2)OCCO3)cc1C	0	i	i	100	4	96	/	/	/	/
COc1ccccc1N1CCN(C(c2ccccc2Cl)c2nnnn2C(C)(C)C)CC1 (stereo unspecified)	0	i	100*	97	1	98	25%*	i	-1.3	-20
Cc1ccc2cc(C#N)c(NCCCNC(=O)C3CCCO3)nc2c1 (stereo unspecified)	-1	i	25*	102	4	97	i	i	-1	-8
CC(=O)N1CCSc2ccc(S(=O)(=O)NCCc3ccc(Cl)cc3)cc21	2	i	100*	101	1	101	34%*	i	-0.86	-11
CN(C(=O)CSc1nnc(C2CC2)n1C1CC1)C1(C#N)CCCCC1	1	i	/	/	/	/	/	/	/	/
SMILES	NTR1 agonist	TMEM16A act	ANO1 block	MEKK3 PB1 HTS	MEKK2 mut-MEK5	MEKK2wt PB1 HTS	TMEM16A reconf	HEK293 Ca mobil	Parental YFP cnt	ClC-1 inh
COc1ccc(N(CC(=O)NC2CCCCC2)C(=O)CNC(=O)c2cccs2)cc1OC	0	i	i	96	-1	99	/	/	/	/
COc1ccc(/C=C2\SC(=S)N(NS(=O)(=O)c3ccc(C)cc3)C2=O)c(OC)c1	4	i	25*	99	1	99	23%*	i	-0.99	-14
O=C(Nc1ccc(OCC(=O)N2CCOCC2)cc1)c1cncc(Br)c1	3	i	i	98	1	101	/	/	/	/
N#CC1=C(N)OC2=C(C(=O)CCC2)C12C(=O)N1CCCc3cccc2c31 (stereo unspecified)	0	i	i	100	4	101	/	/	/	/
COC(=O)c1[nH]c2ccc(C)cc2c1NC(=O)CN1CCN(c2ccccc2)CC1	8	i	100*	108	3	110	20%*	i	-1.2	-12
CO/N=C1\CCCc2c(C(=O)NN)sc(SC)c21	1	i	i	91	-5	88	/	/	/	/
CNC(=S)N(CCc1ccc(OC)c(OC)c1)Cc1cc2c(C)cc(C)cc2[nH]c1=O	1	i	i	102	-2	101	/	/	/	/
COc1cc(NC(=O)CCS(=O)(=O)c2ccc3c(c2)n(C)c(=O)c(=O)n3C)cc(OC)c1	0	i	i	98	-1	99	/	/	/	/
c1ccc2c(-c3nnc(SCc4cn5ccccc5n4)o3)c[nH]c2c1	0	i	i	96	3	96	/	/	/	/

High-throughput results from PubChem BioAssay.
